Data on ten compounds can be found in PubChem BioAssay (NCATS).

A short description of assay [1]: qHTS for differential inhibitors of proliferation of Plasmodium falciparum line Dd2 (AID 1882).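 Note: series mostly up to about 29 µM; compound exposure of 72 h on infected erythrocytes; nearly all actives have a fitted effect of over 65% in size.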 The conditions noted are these: Potency: Plasmodium falciparum Dd2 proliferation inhibition. Summed up:
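SYBR Green I DNA fluorescence read-out, ex 485/em 535 nm. Signals were normalized to 0.29 uM artemisinin and DMSO wells, then corrected using vehicle-only plates flanking each stack. Parasite growth ran 72 h in erythrocytes before lysis.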
Background: qHTS replaces the single test concentration by a dilution series.

Assay [2] is described as follows: qHTS for differential inhibitors of proliferation of Plasmodium falciparum line W2 (AID 1883).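 Note: parasites grown with compound for 72 h before lysis and staining.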 The settings on record: Potency: Plasmodium falciparum W2 proliferation inhibition.
Assay [3] in a line: qHTS for differential inhibitors of proliferation of Plasmodium falciparum line HB3 (AID 1886).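 Note: parasites grown with compound for 72 h before SYBR Green readout.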 The settings on record: Potency: Plasmodium falciparum HB3 proliferation inhibition.
Assay [4] can be described thus: qHTS Assay for Modulators of Human Peripheral Myelin Protein 22 (PMP22) Expression/Activity (AID 1967; active = well fitted curve in the direction sought with a large enough effect in the signal ratio; the % refers to the signal ratio). Summed up:
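MSC80 mouse Schwann cells stably carrying Pmp22 promoter–green click beetle luciferase plus EF-alpha–red luciferase control were dosed for 24h at 37 °C. Dual-colour luminescence was filter-overlap corrected; %Activity came from green/red ratio versus untreated cells.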

The target in assay [5] is Ferritin light chain (Equus caballus) (UniProt P02791). Briefly: qHTS Validation Assay for Identification of Novel General Anesthetics (AID 2323). Note: potency is the fitted concentration of half-maximal effect. Summed up:
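Competitive displacement of profluorescent 1-aminoanthracene (1-AMA, 50% saturated solution in PBS) from 10 uM horse-spleen apoferritin. Compounds incubated 10 min at room temperature; fluorescence read at 380 nm excitation/535 nm emission, normalized to free 1-AMA and complex, fitted with four-parameter Hill equation.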

Assay [6] in a line: Cytometric Cell-Based qHTS for Inhibitors of the mTORC1 Signaling Pathway in MEF (Tsc2-/-, p53-/-) Cells (AID 2660).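 Note: percent of cells above a phospho-rpS6 to PI ratio cutoff in each well; series mostly up to about 38 µM.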 In short, it runs like this:
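Percent of cells positive for normalized phospho-S6 staining is reported, with the cutoff set from rapamycin (7.5 nM) versus DMSO wells. Tsc2-/-, p53-/- MEFs received compound for 24 hrs.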

The nature of assay [7]: High Content Imaging Cell-Based qHTS for Inhibitors of the mTORC1 Signaling Pathway in MEF (Tsc2-/-, p53-/-) Cells (AID 2666).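 Note: percent of cells scored positive for phospho-rpS6 Ser235/236 immunostaining by imaging.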 In short, it runs like this: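 Read-out: % positive cells per well, with thresholds from highest- and lowest-signal wells, based on phospho-rpS6 (Ser235/236) intensity normalized to Hoechst nuclear stain. Cells: Tsc2-/-, p53-/- MEFs carrying empty vector; compound 24 hrs, 37 degree Celsius.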

Assay [8] is described as follows: High Content Imaging Cell-Based qHTS for Inhibitors of the mTORC1 Signaling Pathway in MEF Cells (AID 2667).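 Note: Tsc2-/- p53-/- MEFs stably re-expressing wild-type Tsc2 exposed 24 h; series mostly up to about 38 µM.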 In short, it runs like this:
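MEF (Tsc2-/-, p53-/-, WT Tsc2 re-expressed); cpd 24 h, 37 °C; PFA fix; Alexa-488 anti-p-rpS6 Ser235/236, PI, Hoechst; IN Cell imaging; Hoechst/Alexa-488 intensity ratio; % active cells, thresholds set from rapamycin and DMSO wells.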

A short description of assay [9]: Cytometry Cell-Based qHTS for Inhibitors of the mTORC1 Signaling Pathway in MEF cells (AID 2668).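 Note: Tsc2-/- p53-/- mouse embryonic fibroblasts stably re-expressing wild-type Tsc2; percent cells positive for phospho-rpS6 Ser235/236 relative to propidium iodide stain; series mostly up to about 38 µM.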 In short, it runs like this: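 WT MEFs (Tsc2-/-, p53-/- stably re-expressing WT Tsc2) in DMEM + 10% FBS received compounds 24 hrs after plating, for 24 hrs at 37 degree Celsius. Fixed cells stained with Alexa-488 anti-phospho-rpS6 Ser235/236 and propidium iodide; laser-scanning cytometry read-out.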

The nature of assay [10]: Validation screen for small molecules that induce DNA re-replication in MCF 10A normal breast cells (AID 463097). Note: nearly all actives have a fitted effect of over 60% in size. Summed up: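 Readout: Hoechst nuclear fluorescence intensity, 405 ex / 500-530 em, by scanning plate imager; re-replication scored as increase in nuclei with elevated DNA content. Cells exposed to compound 48 hr, 37 C, 5% CO2 beforehand.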
The target of assay [11] is Ubiquitin carboxyl-terminal hydrolase 2 (Homo sapiens) (UniProt O75604). Briefly: qHTS Validation Assay for Inhibitors of Ubiquitin-specific Protease USP2a Using CHOP2 as the Reporter (AID 463106). In short, it runs like this:
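USP2 core (10nM final) was preincubated with compound for 30min at RT in 20mM Tris-HCl pH 8.0, 2mM CaCl2, 2mM beta-mercaptoethanol, 0.05% CHAPS. Ub-CHOP2 and reporter substrate (25nM each) were added, and fluorescence (Ex 485/Em 531nm) was read after 60min.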

The target of assay [12] is DNA polymerase III PolC-type (Bacillus subtilis (strain 168)) (UniProt P13267). Briefly: qHTS Validation Assay for the Inhibitors of DNA Replication in Gram-Positive Bacteria (AID 485295).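 Note: PicoGreen fluorescence of double-stranded DNA made on primed circular M13 template; series mostly up to about 57 µM.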 In short, it runs like this:
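Reconstituted B. subtilis holoenzyme (Pol III, beta clamp, SSB, primase) was preincubated with compound at room temperature, then given single-stranded circular M13Gori plus dNTPs and NTPs. EDTA-containing PicoGreen stopped the reaction, and dsDNA product was read by fluorescence.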

Assay [13] deals with Beta-2 adrenergic receptor (Homo sapiens) (UniProt P07550). Briefly: qHTS validation assay of beta-arrestin-biased ligands of beta2-adrenergic receptor (AID 485366). In short, it runs like this: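 Luminescence from a tTA-responsive luciferase, induced when recombinant beta-arrestin is recruited to recombinant beta2-AR, served as the agonism signal. Cells were exposed to compound for 18 hr at 37 degrees C; titrations spanned up to 46 microM.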
Sequence of Beta-2 adrenergic receptor (Homo sapiens) (P07550 whole entry, looked up): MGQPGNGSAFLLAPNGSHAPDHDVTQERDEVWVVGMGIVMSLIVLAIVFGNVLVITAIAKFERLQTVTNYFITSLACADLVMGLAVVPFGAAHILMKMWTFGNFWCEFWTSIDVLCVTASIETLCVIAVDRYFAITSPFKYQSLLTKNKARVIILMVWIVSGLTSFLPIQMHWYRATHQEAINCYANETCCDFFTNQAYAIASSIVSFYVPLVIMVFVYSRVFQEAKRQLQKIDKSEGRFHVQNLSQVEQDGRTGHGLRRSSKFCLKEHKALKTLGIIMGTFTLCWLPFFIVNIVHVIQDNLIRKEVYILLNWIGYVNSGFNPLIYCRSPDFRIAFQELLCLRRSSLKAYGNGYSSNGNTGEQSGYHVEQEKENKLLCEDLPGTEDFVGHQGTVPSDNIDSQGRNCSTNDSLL

The target in assay [14] is ATP-dependent DNA helicase Q1 (Homo sapiens) (UniProt P46063). Briefly: qHTS Validation Assay for Inhibitors of RecQ-Like Dna Helicase 1 (RECQ1) (AID 2353). Summed up:
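50 nM RECQ1T1 preincubated 15 min with compound in Tris pH 8.0 buffer with MgCl2, DTT, Tween-20 and 2.5 ug/ml poly(dI-dC); started with 200 nM TAMRA/BHQ-2 forked duplex and 2 mM ATP. Unwinding read as fluorescence (525/598 nm), two reads 2 h apart.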

Assay [15] deals with Tumor susceptibility gene 101 protein (Homo sapiens) (UniProt Q99816). Briefly: qHTS Validation Assay for Iinhibitors of HIV-1 Budding by Blocking the Interaction of PTAP/TSG101 (AID 485342; calls by dose curve). In short, it runs like this:
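Tsg101 binding domain (10 uM final) in pH 7.5 HEPES/NaCl/Tween 20/EDTA/TCEP buffer was mixed with pin-transferred compounds, then FITC-labeled PTAP peptide (50 nM final) was added; after 20 min at r.t., fluorescence polarization was read.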

Assay [16] in a line: qHTS Validation Assay to Find Inhibitors of Chronic Active B-Cell Receptor Signaling (AID 485345; active = well fitted curve in the direction sought with a large enough effect in the main read-out, with a control signal flat, not every such curve was filed as active). Summed up:
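TMD8 ABC-DLBCL cells with dox-inducible green luciferase–IκBα fusion and red native luciferase; compounds 46 uM–3 nM, 4 h at 37C with doxycycline in 0.5% FBS IMDM. Green/red ratio normalized to basal and 10 uM MG-132.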

Assay [17] has as its target RecQ-like DNA helicase BLM (Homo sapiens) (UniProt P54132). Briefly: qHTS Validation Assay for Inhibitors of Bloom's syndrome helicase (BLM) (AID 2364). In short, it runs like this:
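BLM 50 nM in 25 mM Tris-HCl pH 8.0, 5 mM NaCl, 2 mM MgCl2, 1 mM DTT, 0.01% Tween-20, 2.5 ug/ml poly(dI-dC); 15 min cpd preinc, RT. Start: 200 nM forked DNA + 2 mM ATP (final). TAMRA read, 2 reads 2 h apart.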

Each structure is given as a SMILES string. Inconclusive results are not listed. Active and inactive are the calls of the source. Unless noted, calls come from the whole dose curve; as a rule, active = well fitted curve in the direction sought with a large enough effect; inconclusive = small, poorly fitted or top-dose-only effect, or another doubt; inactive = no such curve, though single readings can be large; an effect the other way counts as inactive or inconclusive.

Sequence of Ferritin light chain (Equus caballus) (P02791 2-175 limits assumed): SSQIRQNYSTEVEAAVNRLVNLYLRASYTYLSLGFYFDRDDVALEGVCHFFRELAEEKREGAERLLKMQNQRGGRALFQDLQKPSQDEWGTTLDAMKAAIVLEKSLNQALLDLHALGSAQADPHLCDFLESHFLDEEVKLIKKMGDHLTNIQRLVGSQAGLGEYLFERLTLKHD
Sequence of Ubiquitin carboxyl-terminal hydrolase 2 (Homo sapiens) (O75604 whole entry, looked up): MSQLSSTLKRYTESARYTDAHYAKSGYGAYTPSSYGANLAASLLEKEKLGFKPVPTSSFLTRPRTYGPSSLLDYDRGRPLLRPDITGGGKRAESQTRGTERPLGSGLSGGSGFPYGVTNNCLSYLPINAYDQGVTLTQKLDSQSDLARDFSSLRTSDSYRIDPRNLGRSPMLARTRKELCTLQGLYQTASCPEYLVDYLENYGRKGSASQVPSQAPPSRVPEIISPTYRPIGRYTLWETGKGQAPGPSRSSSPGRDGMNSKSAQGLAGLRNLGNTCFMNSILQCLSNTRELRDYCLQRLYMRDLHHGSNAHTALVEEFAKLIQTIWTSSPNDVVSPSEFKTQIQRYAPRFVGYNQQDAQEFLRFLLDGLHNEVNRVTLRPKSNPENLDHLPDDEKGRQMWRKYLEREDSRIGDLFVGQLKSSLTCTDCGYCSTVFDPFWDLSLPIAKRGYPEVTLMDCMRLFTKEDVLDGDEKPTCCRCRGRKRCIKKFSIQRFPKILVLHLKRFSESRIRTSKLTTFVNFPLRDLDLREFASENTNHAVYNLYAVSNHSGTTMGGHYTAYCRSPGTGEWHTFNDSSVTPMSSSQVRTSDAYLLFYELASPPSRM
Sequence of ATP-dependent DNA helicase Q1 (Homo sapiens) (P46063 whole entry, looked up): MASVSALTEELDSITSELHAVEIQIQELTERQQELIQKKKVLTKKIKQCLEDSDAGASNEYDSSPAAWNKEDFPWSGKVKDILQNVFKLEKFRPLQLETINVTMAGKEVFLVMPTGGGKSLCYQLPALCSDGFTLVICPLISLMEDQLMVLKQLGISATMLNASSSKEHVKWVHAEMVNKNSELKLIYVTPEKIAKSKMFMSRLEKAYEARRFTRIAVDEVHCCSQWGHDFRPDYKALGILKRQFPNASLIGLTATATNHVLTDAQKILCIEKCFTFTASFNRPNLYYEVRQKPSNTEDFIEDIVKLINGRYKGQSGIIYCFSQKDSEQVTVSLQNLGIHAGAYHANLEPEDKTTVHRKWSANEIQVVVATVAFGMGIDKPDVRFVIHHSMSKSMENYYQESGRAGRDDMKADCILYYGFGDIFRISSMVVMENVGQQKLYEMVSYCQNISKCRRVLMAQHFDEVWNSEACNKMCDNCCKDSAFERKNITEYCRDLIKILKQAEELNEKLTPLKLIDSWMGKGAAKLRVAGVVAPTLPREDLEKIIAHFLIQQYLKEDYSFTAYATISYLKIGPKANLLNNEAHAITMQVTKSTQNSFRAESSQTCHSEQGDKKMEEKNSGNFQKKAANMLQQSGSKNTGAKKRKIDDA
Sequence of Tumor susceptibility gene 101 protein (Homo sapiens) (Q99816 whole entry, looked up, the tested form may be a part): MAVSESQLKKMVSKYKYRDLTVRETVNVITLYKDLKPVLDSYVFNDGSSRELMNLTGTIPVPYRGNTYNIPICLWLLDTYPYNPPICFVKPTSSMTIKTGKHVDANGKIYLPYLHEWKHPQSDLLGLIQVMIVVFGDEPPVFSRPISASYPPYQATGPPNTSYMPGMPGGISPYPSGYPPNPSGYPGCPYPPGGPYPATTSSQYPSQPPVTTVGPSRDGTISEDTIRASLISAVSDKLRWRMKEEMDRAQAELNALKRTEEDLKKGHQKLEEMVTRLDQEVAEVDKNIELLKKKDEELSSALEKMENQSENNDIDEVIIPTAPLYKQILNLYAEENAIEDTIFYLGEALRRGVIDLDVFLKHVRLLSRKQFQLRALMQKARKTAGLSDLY
Sequence of DNA polymerase III PolC-type (Bacillus subtilis (strain 168)) (P13267 whole entry, looked up): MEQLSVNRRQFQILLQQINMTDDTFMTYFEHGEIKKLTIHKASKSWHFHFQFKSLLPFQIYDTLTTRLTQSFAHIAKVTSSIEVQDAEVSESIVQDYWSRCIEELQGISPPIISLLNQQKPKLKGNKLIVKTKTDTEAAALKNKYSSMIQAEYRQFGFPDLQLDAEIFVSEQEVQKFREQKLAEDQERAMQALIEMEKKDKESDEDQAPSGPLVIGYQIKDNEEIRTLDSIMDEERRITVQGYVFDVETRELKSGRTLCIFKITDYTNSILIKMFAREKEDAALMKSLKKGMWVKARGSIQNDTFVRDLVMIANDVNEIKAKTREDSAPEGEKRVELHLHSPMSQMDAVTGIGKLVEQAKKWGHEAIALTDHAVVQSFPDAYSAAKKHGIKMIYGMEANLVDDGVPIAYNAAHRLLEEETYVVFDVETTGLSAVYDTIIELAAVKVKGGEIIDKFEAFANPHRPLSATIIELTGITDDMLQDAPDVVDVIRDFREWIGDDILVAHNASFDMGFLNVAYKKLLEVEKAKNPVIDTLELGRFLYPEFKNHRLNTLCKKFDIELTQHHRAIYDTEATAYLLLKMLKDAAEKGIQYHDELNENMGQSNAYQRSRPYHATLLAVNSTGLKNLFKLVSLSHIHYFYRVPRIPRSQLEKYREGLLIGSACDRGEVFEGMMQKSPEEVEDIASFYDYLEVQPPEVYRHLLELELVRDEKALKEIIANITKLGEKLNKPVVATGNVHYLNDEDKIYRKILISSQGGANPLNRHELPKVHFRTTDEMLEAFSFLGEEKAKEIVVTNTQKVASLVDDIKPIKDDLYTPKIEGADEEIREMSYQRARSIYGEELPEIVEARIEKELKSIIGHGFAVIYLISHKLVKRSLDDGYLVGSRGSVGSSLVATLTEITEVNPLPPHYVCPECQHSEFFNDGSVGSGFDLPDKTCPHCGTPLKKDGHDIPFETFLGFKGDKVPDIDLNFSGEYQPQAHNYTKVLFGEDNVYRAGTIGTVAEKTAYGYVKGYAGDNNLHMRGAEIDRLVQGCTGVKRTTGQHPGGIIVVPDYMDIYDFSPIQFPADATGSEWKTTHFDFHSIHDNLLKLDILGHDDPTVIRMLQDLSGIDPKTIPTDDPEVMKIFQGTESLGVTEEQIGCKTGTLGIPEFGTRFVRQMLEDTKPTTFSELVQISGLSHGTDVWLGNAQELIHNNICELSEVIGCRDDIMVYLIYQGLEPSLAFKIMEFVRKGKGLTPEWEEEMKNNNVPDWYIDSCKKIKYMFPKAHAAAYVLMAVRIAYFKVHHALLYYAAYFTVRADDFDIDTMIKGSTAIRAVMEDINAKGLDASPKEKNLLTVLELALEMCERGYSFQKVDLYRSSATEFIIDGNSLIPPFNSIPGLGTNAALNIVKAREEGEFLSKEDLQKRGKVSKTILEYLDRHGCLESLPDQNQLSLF

In the case of `CCCCCC(O)CCCC(=O)O` (configuration not stated), the Potency result in assay [1], in assay [2], in assay [3], in assay [5], in [7] and in assay [8] was “inactive” in each case. Moreover, the Potency entry in assay [9], in assay [10], in assay [11] and in assay [12] was “inactive” throughout. Moreover, the result in assay [4], in [6] and in assay [13] was inactive.
On to `NC1(C(=O)O)CCCCC1`, for which the Potency result in assay [1], in assay [2], in assay [3], in [5], in [14] and in assay [7] was “inactive” in each case. Moreover, the Potency result in assay [8], in [9], in assay [10], in [11] and in assay [12] was “inactive” each time. The compound was classed as inactive in assay [4], in assay [6], in [15] and in [13].
For the compound `CCCCCCC/C=C\CCCCCCCCC(=O)O`, the Potency entry in [1], in assay [2], in [3], in [7], in [8] and in assay [9] was “inactive” in each case. In addition, the Potency result in [11] and in [12] was “inactive” in each case. Besides, the outcome in assay [4] and in [6] was inactive. Moreover, in assay [5], the Potency is 31.6 µM (active).
Turning to `CSC(=N)N`, the Potency result in assay [1], in [2], in [3], in assay [14], in assay [7] and in assay [8] was “inactive” in each case. Also, the Potency entry in [9], in assay [10], in [11] and in [12] was “inactive” each time. For the same compound, the call in assay [4], in [6], in assay [15], in assay [16] and in [13] was inactive.
Regarding `CC(=O)NCCc1c[nH]c2ccc(O)cc12`, the Potency result in assay [1], in assay [2], in assay [3], in assay [5], in assay [14] and in [7] was “inactive” each time. Moreover, the Potency entry in [8], in [9], in [10], in [11] and in assay [12] was “inactive” in each case. The outcome in [4], in assay [15] and in assay [13] was inactive.
On to `O=[N+]([O-])c1cccc2c(Br)[nH]nc12`, for which the Potency result in assay [1], in assay [2], in assay [3], in assay [5], in [14] and in assay [10] was “inactive” throughout. Moreover, the Potency entry in assay [11] and in assay [12] was “inactive” throughout. Besides, the result in [4], in assay [6], in assay [15], in [16] and in [13] was inactive.
As to `C=C(C)C1CC=C(C(=O)O)CC1` (configuration not stated), the Potency result in assay [1], in assay [2], in assay [3], in assay [5], in assay [14] and in assay [17] was “inactive” in each case. In addition, the Potency result in assay [7], in assay [8], in assay [9], in [10], in assay [11] and in [12] was “inactive” throughout. Also, the result in assay [4], in [6], in assay [15] and in [13] was inactive.
Consider `N[C@H](C(=O)O)c1cc(O)cc(O)c1`, for which the Potency result in [1], in [2], in assay [3], in assay [5], in assay [7] and in [8] was “inactive” in each case. Also, the Potency entry in assay [9], in assay [10], in assay [11] and in assay [12] was “inactive” throughout. Moreover, the compound was called inactive in assay [4], in assay [15], in assay [16] and in [13].
As to `NC(Cc1cccc(-c2ccccc2CP(=O)(O)O)c1)C(=O)O` (configuration not stated), the Potency result in assay [1], in assay [2], in [3], in [5], in assay [14] and in [7] was “inactive” each time. The Potency result in assay [10], in [11] and in assay [12] was “inactive” throughout. The result in assay [4], in [15], in assay [16] and in assay [13] was inactive.
Regarding `CCN(CC)CCOC(=O)c1cc(Cl)c(N)cc1OC`, the Potency result in assay [1], in assay [2], in assay [3], in assay [5], in [8] and in [9] was “inactive” throughout. In addition, the Potency entry in [10], in assay [11] and in assay [12] was “inactive” throughout. For the same compound, the outcome in [4], in assay [6], in assay [15] and in [13] was inactive.
